Shown are actives, neighbours in structure and some others; about 3.6% of the full set was active somewhere.
A549 viability = Nrf2 qHTS screen for inhibitors: counterscreen for cytotoxicity; actives 0.16% (n = 390,000); Potency, µM (top dose mostly 46 µM), for inactives: at the top dose activity change, negative = cytotoxicity, hits mostly inhibitors; A549 ARE-Fluc cells, CellTiter-Fluor viability, 18-24 h; note: % is set by controls: 0 for no effect and ±100 for the full control effect
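A549 ARE_Fluc cells in 5% FBS OPTI-MEM were exposed to compounds in concentration-response for 18-24 h at 37 deg C. Viability was read by CellTiter-Fluor fluorescence (Ex 405/Em 525) after 30 min, before the luciferase read.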
Nrf2 block = Nrf2 qHTS screen for inhibitors; A549 ARE-Fluc reporter, luciferase luminescence, 18-24 h; Potency, µM (titrated, usually from 46 µM), for inactives: top-dose activity change, negative = inhibition, most hits filed as inhibitors; actives 2.1% (n = 360,000); AID 504444, 2011; note: % is set by controls: 0 for no effect and ±100 for the full control effect; nearly all actives have a fitted effect of over 60% in size
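Reporter: ARE-Fluc in A549. Exposure: 18-24 h, 37 °C, 5% CO2, 5% FBS OPTI-MEM. Readouts: fluorescent cytotoxicity (CellTiter-Fluor), then luminescent Nrf2 signal after BugLite.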
TGFb inhibitor = qHTS for Inhibitors of TGF-b. AID 588855, 2011. Potency, µM (top dose mostly 46.1 µM), for the others: at the highest dose activity, negative = inhibition, most hits filed as inhibitors. actives 1.2% (n = 410,000). HepG2 CAGA-GFP TGF-b/SMAD3 reporter, GFP fluorescence, 18 h; TGF-beta stimulated, 500 pg/mL final; note: % is set by controls: 0 for no effect and ±100 for the full control effect; nearly all actives have a fitted effect of over 65% in size
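HEPG2 CAGA-GFP reporter cells (1000/well, DMEM with 1% FBS) received compounds, then recombinant TGF-beta at 500 pg/mL final for 18 hours at 37 degrees C. Per-cell GFP summed per well was normalised to unstimulated and stimulated DMSO controls before curve fitting.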
HepG2 viability = qHTS for Inhibitors of TGF-b: Cytotox Counterscreen. HepG2 CAGA-GFP viability, ATP luminescence, 18 h. Potency, µM (doses to about 46.1 µM), inactives show at the highest dose activity change, negative = cytotoxicity, most hits filed as cytotoxic. actives 0.76% (n = 410,000). AID 588856, 2011
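CellTiter-Glo luminescence gave cytotoxicity after 18 hours at 37 degrees C. The cells were HepG2 CAGA-GFP in 1% FBS DMEM, stimulated with 500 pg/mL TGF-beta after compound addition. %Activity was normalised to no-cell wells (complete cell-killing) and DMSO (no toxicity), and curves were fitted and classified.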
Nrf2 ARE act = qHTS of Nrf2 Activators | AREc32 ARE-luciferase reporter (MCF7-derived line), luminescence, 24 h | Potency, µM (series often up to 46.1 µM), without a hit: top-dose activation, hits mostly activators | actives 0.31% (n = 410,000); note: % of control where 0% means no effect; nearly all actives have a fitted effect of over 65% in size
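For detection, Steady-Glo was added and plates sat 30 min at RT; before that, AREc32_Fluc cells grown overnight in OPTI-MEM/5% FBS had been treated with 23 nL compound for 24 hr at 37 deg C.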
* marks the source's active call; other numbers are inactive results; u = inconclusive; x = not tested or not shown. Calls come from the whole dose curve; as a rule, active = well fitted curve in the direction sought with a large enough effect; inconclusive = small, poorly fitted or top-dose-only effect, or another doubt; inactive = no such curve, though single readings can be large; an effect the other way counts as inactive or inconclusive. Potency is the fitted concentration of half-maximal effect.

SMILES	A549 viability	Nrf2 block	TGFb inhibitor	HepG2 viability	Nrf2 ARE act
COc1ccc(Cn2c(C(=O)O)c(CNCCc3cc(OC)ccc3OC)c3ccc(C)cc32)cc1	u	u	u	-96.1%	-1.2%
COCc1nc(-c2ccc(-c3ccc(C)cc3)nc2OC)no1	-14.1%	-5.1%	4.1%	-18.4%	2.9%
CCCCn1c(CNC(=O)c2ccc(OC)cc2)nnc1SCC(=O)Nc1ccc(OC)cc1	-8.7%	-20.1%	-6.2%	5.9%	0.4%
Cc1cc(C)c(Cn2cnc(-c3ccc([N+](=O)[O-])cc3)c2)c(C)c1	u	20.6µM*	u	-32.2%	5.4%
O=C(COC(=O)C1(c2ccccc2F)CCCC1)NCc1cccs1	-11.2%	20.6µM*	25.4%	9.1%	-0.1%
O=C(Cn1cnc2onc(-c3ccc(F)cc3)c2c1=O)Nc1cccc(C(F)(F)F)c1	-24.9%	23.1µM*	u	-95.4%	0.7%
COc1ccc(N2CCN(c3oc(COc4ccccc4)nc3C#N)CC2)cc1	0.6%	-18.7%	-2.9%	-20.1%	0.1%
O=C(COC(=O)/C=C/c1ccccc1)NCCc1ccc(F)cc1	3.3%	2.0%	3.9%	-0.3%	8.6%
CN(C)Cc1csc(NC(=O)Nc2ccccc2Oc2ccccc2)n1	x	x	u	-35.6%	-1.5%
CC1CCCCN1C(=O)c1ccccc1OC1CCN(S(C)(=O)=O)CC1 (configuration not stated)	-0.2%	5.7%	6.5%	-3.4%	0.3%
CCNC(=S)NNC(=O)C(c1ccccc1)c1ccccc1	-2.2%	4.7%	-11.2%	-9.8%	0.1%
Oc1ccccc1-n1nc2ccc3nonc3c2n1	0.6%	-0.6%	-29.5%	-9.9%	10µM*
CC1CCCCN1CCCNC(=O)c1ccc2c(c1)sc1nc(-c3ccc(F)cc3)cn12 (configuration not stated)	1.6%	11.6%	u	12.6µM*	u
O=C1/C(=C/c2ccccc2)CCC1C1CCCC1 (configuration not stated)	2.8%	u	20.4%	4.7%	3.0%
CCOc1ccc(C(=O)N/N=C(\c2ccccc2)c2ccccn2)cc1	u	20.6µM*	u	-37.1%	7.9%
CCN1C(=O)/C(=C\C=C2/C=CC=CN2CC)SC1=S	14.6µM*	u	u	-44.1%	0.2%
Cc1ccc(Oc2cc(NN3CCCCC3)c([N+](=O)[O-])cc2[N+](=O)[O-])c(Cl)c1	-0.5%	-4.0%	13.2%	7.1%	-0.9%
COc1ccc(NS(=O)(=O)c2cccc(C(=O)OCC(=O)N3CCN(c4ccc(OC)cc4)CC3)c2)cc1	-19.3%	20.6µM*	u	-1.1%	-0.1%
Oc1ccc(Br)cc1CNc1cnc2ccccc2c1	-6.3%	25.0%	u	12.6µM*	19.8%
O=C(/C=C/c1cccc([N+](=O)[O-])c1)OC1CCCCC1=O (configuration not stated)	0.7%	-10.8%	2.0%	0.0%	4.6%
CCN(CC(=O)Nc1ccc(NC(C)=O)cc1)S(=O)(=O)/C=C/c1ccccc1	0.8%	-9.0%	-0.3%	-1.0%	-0.7%
Cc1nc2ccccc2n1Cc1ccc(Cl)cc1	8.7%	18.4µM*	-15.3%	-6.8%	4.0%
O=C(NCc1csc(-c2ccccc2)n1)c1ccco1	-6.7%	-6.5%	8.6%	-0.2%	6.3%
O=C(CSc1nc2cc(Cl)ccc2s1)Nc1cccc(S(=O)(=O)N2CCOCC2)c1	-4.9%	23.1µM*	0.0%	-0.7%	0.1%
COc1cc(CC(=O)Nc2cccc(S(=O)(=O)N(C)c3ccccc3)c2)cc(OC)c1OC	u	14.6µM*	u	-33.4%	5.3%

Compound activity from PubChem.
